Test results: PubChem BioAssay AID1159580 (chemical genetic matrix, 2015)
The whole screen tested about 5,500 compounds, of which about 2,000 (36%) were called active. Inconclusive results (about 18%) are left out. Rule as the data show it: active = normalized growth mostly below about 0.91 (no sharp cut-off); inconclusive = no clear call, values can overlap the other calls; inactive = mostly above about 0.92. Some of the results follow.

Test: chemical genetic growth profiling, strain panel (AID 1159580);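 also: tested at 20 µM; growth read once vehicle control cultures reached saturation at 30 °C; 1 = growth at the plate median or of vehicle wells; lower values mean less growth of the strain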
Conditions: growth OD

Measured: normalized growth

COC(=O)[C@H]1[C@H]2C[C@@H]3c4[nH]c5cc(OC)ccc5c4CCN3C[C@H]2C[C@@H](OC(=O)c2cc(OC)c(OC)c(OC)c2)[C@@H]1OC
inactive: S. cerevisiae deletion strains, locus YKL009W, strain mrt4, stronger effect = lower value 1.02 | S. cerevisiae deletion strains, locus YKL068W, stronger effect = lower value 1.01 | S. cerevisiae deletion strains, locus YKL085W, strain MDH1 (second series), stronger effect = lower value 1.01 | S. cerevisiae deletion strains, locus YKL085W, strain MDH1, stronger effect = lower value 1.01 | S. cerevisiae deletion strains, locus YKL160W, strain elf1, stronger effect = lower value 0.961 | S. cerevisiae deletion strains, locus YKL190W, strain CNB1, stronger effect = lower value 0.967 | S. cerevisiae deletion strains, locus YKR001C, strain vps1, stronger effect = lower value 1.03 | S. cerevisiae deletion strains, locus YKR026C, strain gcn3, stronger effect = lower value 0.99 | S. cerevisiae deletion strains, locus YKR091W, strain srl3, stronger effect = lower value 0.982 | S. cerevisiae deletion strains, locus YLL001W, strain dnm1, stronger effect = lower value 1.02 | S. cerevisiae deletion strains, locus YLL026W, stronger effect = lower value 0.975 | S. cerevisiae deletion strains, locus YLL041C, strain sdh2, stronger effect = lower value 0.983 | S. cerevisiae deletion strains, locus YLR027C, strain aat2, stronger effect = lower value 0.986 | S. cerevisiae deletion strains, locus YLR039C, strain RIC1, stronger effect = lower value 1.05 | S. cerevisiae deletion strains, locus YLR058C, strain SHM2, stronger effect = lower value 0.999 | S. cerevisiae deletion strains, locus YLR102C, strain apc9, stronger effect = lower value 1 | S. cerevisiae deletion strains, locus YLR113W, strain HOG1, stronger effect = lower value 0.971 | S. cerevisiae deletion strains, locus YLR221C, strain rsa3, stronger effect = lower value 1.02 | S. cerevisiae deletion strains, locus YLR258W, strain gsy2, stronger effect = lower value 0.965 | S. cerevisiae deletion strains, locus YLR262C, strain YPT6 (second series), stronger effect = lower value 1 | S. cerevisiae deletion strains, locus YLR262C, strain YPT6, stronger effect = lower value 1.05 | S. cerevisiae deletion strains, locus YLR268W, strain sec22, stronger effect = lower value 1.04 | S. cerevisiae deletion strains, locus YLR320W, strain mms22, stronger effect = lower value 0.978 | S. cerevisiae deletion strains, locus YLR330W, strain CHS5, stronger effect = lower value 1 | S. cerevisiae deletion strains, locus YLR342W, strain FKS1 (second series), stronger effect = lower value 0.951 | S. cerevisiae deletion strains, locus YLR342W, strain FKS1, stronger effect = lower value 0.959 | S. cerevisiae deletion strains, locus YLR357W, strain rsc2, stronger effect = lower value 0.977 | S. cerevisiae deletion strains, locus YLR370C, strain arc18, stronger effect = lower value 0.976 | S. cerevisiae deletion strains, locus YLR371W, strain rom2, stronger effect = lower value 1.01 | S. cerevisiae deletion strains, locus YLR384C, strain iki3, stronger effect = lower value 0.989 | S. cerevisiae deletion strains, locus YLR418C, strain cdc73, stronger effect = lower value 0.977 | S. cerevisiae deletion strains, locus YML016C, strain PPZ1, stronger effect = lower value 1 | S. cerevisiae deletion strains, locus YML032C, strain rad52, stronger effect = lower value 1.02 | S. cerevisiae deletion strains, locus YML120C, strain ndi1, stronger effect = lower value 1 | S. cerevisiae deletion strains, locus YML124C, strain tub3, stronger effect = lower value 1.02 | S. cerevisiae deletion strains, locus YMR058W, strain fet3, stronger effect = lower value 0.986 | S. cerevisiae deletion strains, locus YMR078C, strain ctf18, stronger effect = lower value 1.01 | S. cerevisiae deletion strains, locus YMR125W, strain sto1, stronger effect = lower value 0.986 | S. cerevisiae deletion strains, locus YMR129W, stronger effect = lower value 0.981 | S. cerevisiae deletion strains, locus YMR205C, strain PFK2, stronger effect = lower value 0.982 | S. cerevisiae deletion strains, locus YMR223W, strain ubp8, stronger effect = lower value 0.995 | S. cerevisiae deletion strains, locus YMR231W, strain pep5, stronger effect = lower value 1 | S. cerevisiae deletion strains, locus YMR263W, strain SAP30, stronger effect = lower value 0.979 | S. cerevisiae deletion strains, locus YMR307W, strain GAS1, stronger effect = lower value 0.912 | S. cerevisiae deletion strains, locus YNL067W, strain RPL9B, stronger effect = lower value 0.994 | S. cerevisiae deletion strains, locus YNL071W, strain lat1, stronger effect = lower value 0.971 | S. cerevisiae deletion strains, locus YNL128W, strain TEP1, stronger effect = lower value 1 | S. cerevisiae deletion strains, locus YNL153C, strain GIM3, stronger effect = lower value 1 | S. cerevisiae deletion strains, locus YNL183C, strain NPR1, stronger effect = lower value 0.949 | S. cerevisiae deletion strains, locus YNL209W, strain ssb2, stronger effect = lower value 0.984 | S. cerevisiae deletion strains, locus YNL233W, strain BNI4, stronger effect = lower value 0.997 | S. cerevisiae deletion strains, locus YNL248C, strain rpa49, stronger effect = lower value 0.955 | S. cerevisiae deletion strains, locus YNL250W, strain rad50, stronger effect = lower value 1.01 | S. cerevisiae deletion strains, locus YNL271C, strain bni1, stronger effect = lower value 1.02 | S. cerevisiae deletion strains, locus YNL298W, strain CLA4, stronger effect = lower value 1.02 | S. cerevisiae deletion strains, locus YNL307C, strain MCK1, stronger effect = lower value 1.01 | S. cerevisiae deletion strains, locus YNL322C, strain KRE1 (second series), stronger effect = lower value 0.976 | S. cerevisiae deletion strains, locus YNL322C, strain KRE1, stronger effect = lower value 0.995 | S. cerevisiae deletion strains, locus YNR049C, strain mso1, stronger effect = lower value 0.972 | S. cerevisiae deletion strains, locus YNR052C, strain pop2, stronger effect = lower value 1 | S. cerevisiae deletion strains, locus YOL006C, strain TOP1, stronger effect = lower value 0.989 | S. cerevisiae deletion strains, locus YOL012C, strain htz1 0.714 | S. cerevisiae deletion strains, locus YOL147C, strain pex11, stronger effect = lower value 1.02 | S. cerevisiae deletion strains, locus YOR001W, strain rrp6, stronger effect = lower value 1.03 | S. cerevisiae deletion strains, locus YOR061W, strain CKA2, stronger effect = lower value 0.999 | S. cerevisiae deletion strains, locus YOR069W, strain VPS5, stronger effect = lower value 1 | S. cerevisiae deletion strains, locus YOR070C, strain gyp1, stronger effect = lower value 0.983 | S. cerevisiae deletion strains, locus YOR080W, strain dia2, stronger effect = lower value 0.982 | S. cerevisiae deletion strains, locus YOR083W, strain WHI5, stronger effect = lower value 0.948 | S. cerevisiae deletion strains, locus YOR106W, strain vam3, stronger effect = lower value 0.947 | S. cerevisiae deletion strains, locus YOR136W, strain idh2, stronger effect = lower value 1.02 | S. cerevisiae deletion strains, locus YOR144C, strain elg1, stronger effect = lower value 1.01 | S. cerevisiae deletion strains, locus YOR184W, strain ser1, stronger effect = lower value 1.04 | S. cerevisiae deletion strains, locus YOR231W, strain MKK1, stronger effect = lower value 0.983 | S. cerevisiae deletion strains, locus YOR265W, strain rbl2, stronger effect = lower value 0.988 | S. cerevisiae deletion strains, locus YOR270C, strain vph1, stronger effect = lower value 0.969 | S. cerevisiae deletion strains, locus YOR290C, strain snf2, stronger effect = lower value 0.948 | S. cerevisiae deletion strains, locus YOR316C, strain cot1, stronger effect = lower value 1.01 | S. cerevisiae deletion strains, locus YPL051W, strain arl3, stronger effect = lower value 0.979 | S. cerevisiae deletion strains, locus YPL055C, strain LGE1, stronger effect = lower value 0.972 | S. cerevisiae deletion strains, locus YPL078C, strain atp4, stronger effect = lower value 0.972 | S. cerevisiae deletion strains, locus YPL106C, strain sse1, stronger effect = lower value 0.895 | S. cerevisiae deletion strains, locus YPL240C, strain hsp82, stronger effect = lower value 0.992 | S. cerevisiae deletion strains, locus YPL241C, strain CIN2, stronger effect = lower value 0.997 | S. cerevisiae deletion strains, locus YPL256C, strain CLN2, stronger effect = lower value 0.983 | S. cerevisiae deletion strains, locus YPR119W, strain clb2, stronger effect = lower value 1.01 | S. cerevisiae deletion strains, locus YPR141C, strain kar3, stronger effect = lower value 1.02 | S. cerevisiae deletion strains, locus YPR163C, strain tif3, stronger effect = lower value 1.02 | S. cerevisiae deletion strains, locus YPR167C, strain met16, stronger effect = lower value 1.01 | S. cerevisiae deletion strains, strain wtn01, stronger effect = lower value 1.01 | S. cerevisiae strains, strain wild type, stronger effect = lower value 0.986
